Key:
Test in all cases: log2 ratio of Biotin-Ahx-Ub-VS probe labelling (fragment/DMSO); higher = less target engagement (more negative = stronger competition), active = hit call of the paper (q ≤ 0.05, log2 ratio ≤ -1)
Details in all cases: compound concentration: 200 uM; treatment time: 3 h
ALG13 = biological target: T1, ALG13 (UniProt Q9NP73)
T1 sequence (whole entry): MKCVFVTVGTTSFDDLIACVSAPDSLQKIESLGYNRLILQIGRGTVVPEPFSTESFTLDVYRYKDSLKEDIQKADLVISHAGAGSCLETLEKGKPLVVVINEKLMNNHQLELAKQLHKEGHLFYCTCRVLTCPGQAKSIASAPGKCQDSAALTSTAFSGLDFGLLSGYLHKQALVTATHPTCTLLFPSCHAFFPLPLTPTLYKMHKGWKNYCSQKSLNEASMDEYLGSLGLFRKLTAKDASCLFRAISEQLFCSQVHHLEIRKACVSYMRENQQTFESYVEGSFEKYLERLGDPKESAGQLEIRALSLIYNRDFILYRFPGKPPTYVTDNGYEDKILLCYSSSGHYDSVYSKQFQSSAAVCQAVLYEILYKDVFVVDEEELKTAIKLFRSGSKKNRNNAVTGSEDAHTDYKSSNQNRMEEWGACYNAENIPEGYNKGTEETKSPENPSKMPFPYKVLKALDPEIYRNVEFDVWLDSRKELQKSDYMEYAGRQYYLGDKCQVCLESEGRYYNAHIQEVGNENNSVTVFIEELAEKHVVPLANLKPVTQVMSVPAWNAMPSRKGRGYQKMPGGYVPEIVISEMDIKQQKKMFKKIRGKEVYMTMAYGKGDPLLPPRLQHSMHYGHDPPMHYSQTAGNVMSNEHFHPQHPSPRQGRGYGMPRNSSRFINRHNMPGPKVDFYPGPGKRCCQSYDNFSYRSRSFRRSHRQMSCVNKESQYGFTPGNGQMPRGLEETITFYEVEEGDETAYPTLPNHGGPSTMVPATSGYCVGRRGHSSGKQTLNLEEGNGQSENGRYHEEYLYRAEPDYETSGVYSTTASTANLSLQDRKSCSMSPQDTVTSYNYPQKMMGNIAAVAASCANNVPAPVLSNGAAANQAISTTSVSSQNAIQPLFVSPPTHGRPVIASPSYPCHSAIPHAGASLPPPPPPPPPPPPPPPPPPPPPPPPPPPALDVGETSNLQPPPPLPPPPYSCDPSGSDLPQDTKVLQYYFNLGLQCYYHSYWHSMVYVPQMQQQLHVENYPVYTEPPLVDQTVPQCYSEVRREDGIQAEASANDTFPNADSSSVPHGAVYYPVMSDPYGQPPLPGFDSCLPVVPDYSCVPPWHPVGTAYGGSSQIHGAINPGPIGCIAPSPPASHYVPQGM
Summary of the method: (§1)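 HEK293T lysate (495 µg per sample, in Tris/CHAPS/IGEPAL buffer with protease inhibitors) was exposed in triplicate for 3 h to fragment at 200 µM or to vehicle, then to Biotin-Ahx-Ub-VS at 0.5 µM final for 1 h. Labelled DUBs were enriched on NeutrAvidin, digested with LysC and trypsin, and analysed by diaPASEF LC-MS/MS. Spectronaut label-free quantities were normalised to the global median, and values are average log2 ratios of fragment over vehicle from an unpaired t-test. Only proteins with ≥2 unique peptides were used.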

ATXN3 = ATXN3 (UniProt P54252)
Summary of the method: as §1

BAP1 = biological target: T2, BAP1 (UniProt Q92560)
T2 sequence (whole entry): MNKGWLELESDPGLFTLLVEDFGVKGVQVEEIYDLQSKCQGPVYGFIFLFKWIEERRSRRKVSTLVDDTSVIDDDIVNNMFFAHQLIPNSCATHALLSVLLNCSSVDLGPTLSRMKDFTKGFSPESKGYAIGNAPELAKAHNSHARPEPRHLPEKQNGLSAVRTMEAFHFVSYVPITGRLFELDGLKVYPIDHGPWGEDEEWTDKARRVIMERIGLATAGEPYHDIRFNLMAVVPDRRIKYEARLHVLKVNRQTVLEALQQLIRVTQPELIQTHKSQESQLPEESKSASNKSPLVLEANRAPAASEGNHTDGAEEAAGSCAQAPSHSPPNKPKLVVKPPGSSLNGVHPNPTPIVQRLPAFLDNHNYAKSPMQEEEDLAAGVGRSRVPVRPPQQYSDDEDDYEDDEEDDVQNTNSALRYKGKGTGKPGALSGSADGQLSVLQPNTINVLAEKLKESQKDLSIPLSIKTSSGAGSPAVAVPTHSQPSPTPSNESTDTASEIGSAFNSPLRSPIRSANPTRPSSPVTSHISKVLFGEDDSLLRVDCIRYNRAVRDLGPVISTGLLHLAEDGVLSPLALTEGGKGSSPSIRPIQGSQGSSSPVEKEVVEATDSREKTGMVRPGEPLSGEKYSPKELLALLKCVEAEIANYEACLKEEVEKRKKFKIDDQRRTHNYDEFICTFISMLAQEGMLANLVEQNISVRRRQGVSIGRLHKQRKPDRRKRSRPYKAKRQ
Summary of the method: as §1

EIF3F = EIF3F (UniProt O00303)
Summary of the method: as §1

EIF3H = EIF3H (UniProt O15372)
Summary of the method: as §1

FAM105A = biological target: T3, FAM105A (UniProt Q9NUU6)
T3 sequence (whole entry): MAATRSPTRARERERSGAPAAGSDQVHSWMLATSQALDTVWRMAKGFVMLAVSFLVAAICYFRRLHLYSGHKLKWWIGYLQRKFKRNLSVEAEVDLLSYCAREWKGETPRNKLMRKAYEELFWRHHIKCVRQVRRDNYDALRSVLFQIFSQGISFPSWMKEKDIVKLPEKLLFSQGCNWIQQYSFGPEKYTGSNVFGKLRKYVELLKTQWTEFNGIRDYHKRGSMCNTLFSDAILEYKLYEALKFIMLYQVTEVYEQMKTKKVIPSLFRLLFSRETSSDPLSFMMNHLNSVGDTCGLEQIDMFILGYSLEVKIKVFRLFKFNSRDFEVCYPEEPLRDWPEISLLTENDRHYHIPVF
Summary of the method: as §1

OTUB1 = OTUB1 (UniProt Q96FW1)
Summary of the method: as §1

OTUD4 = biological target: T4, OTUD4 (UniProt Q01804)
T4 sequence (whole entry): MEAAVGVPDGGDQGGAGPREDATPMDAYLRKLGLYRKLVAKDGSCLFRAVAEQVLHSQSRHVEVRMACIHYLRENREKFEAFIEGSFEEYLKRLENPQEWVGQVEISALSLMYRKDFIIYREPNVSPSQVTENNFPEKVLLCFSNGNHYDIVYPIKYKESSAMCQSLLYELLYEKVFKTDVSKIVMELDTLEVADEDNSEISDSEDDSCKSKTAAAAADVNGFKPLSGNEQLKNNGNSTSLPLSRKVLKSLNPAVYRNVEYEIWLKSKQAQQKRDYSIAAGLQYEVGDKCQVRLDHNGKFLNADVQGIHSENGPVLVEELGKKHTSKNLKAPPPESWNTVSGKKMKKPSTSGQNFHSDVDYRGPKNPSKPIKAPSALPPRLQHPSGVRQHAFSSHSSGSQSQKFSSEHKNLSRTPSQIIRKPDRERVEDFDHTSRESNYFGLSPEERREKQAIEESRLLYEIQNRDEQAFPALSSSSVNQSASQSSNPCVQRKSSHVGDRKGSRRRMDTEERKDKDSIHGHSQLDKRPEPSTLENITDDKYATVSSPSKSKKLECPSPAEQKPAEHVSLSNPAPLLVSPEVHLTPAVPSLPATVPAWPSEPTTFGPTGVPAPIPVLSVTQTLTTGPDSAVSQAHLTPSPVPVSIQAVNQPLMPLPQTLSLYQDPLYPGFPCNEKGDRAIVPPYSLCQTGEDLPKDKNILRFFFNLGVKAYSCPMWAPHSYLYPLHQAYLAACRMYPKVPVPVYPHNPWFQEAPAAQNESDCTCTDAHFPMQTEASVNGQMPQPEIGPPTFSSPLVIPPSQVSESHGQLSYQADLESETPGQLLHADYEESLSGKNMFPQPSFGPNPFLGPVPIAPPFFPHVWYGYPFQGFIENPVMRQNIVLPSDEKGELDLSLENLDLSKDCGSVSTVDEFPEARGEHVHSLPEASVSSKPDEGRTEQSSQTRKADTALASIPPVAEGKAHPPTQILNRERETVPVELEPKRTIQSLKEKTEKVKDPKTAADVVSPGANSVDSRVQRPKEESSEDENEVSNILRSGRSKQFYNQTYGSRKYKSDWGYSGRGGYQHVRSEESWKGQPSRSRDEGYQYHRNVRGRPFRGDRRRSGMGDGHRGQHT
Summary of the method: as §1

OTUD5 = biological target: T5, OTUD5 (UniProt Q96G74)
T5 sequence (whole entry): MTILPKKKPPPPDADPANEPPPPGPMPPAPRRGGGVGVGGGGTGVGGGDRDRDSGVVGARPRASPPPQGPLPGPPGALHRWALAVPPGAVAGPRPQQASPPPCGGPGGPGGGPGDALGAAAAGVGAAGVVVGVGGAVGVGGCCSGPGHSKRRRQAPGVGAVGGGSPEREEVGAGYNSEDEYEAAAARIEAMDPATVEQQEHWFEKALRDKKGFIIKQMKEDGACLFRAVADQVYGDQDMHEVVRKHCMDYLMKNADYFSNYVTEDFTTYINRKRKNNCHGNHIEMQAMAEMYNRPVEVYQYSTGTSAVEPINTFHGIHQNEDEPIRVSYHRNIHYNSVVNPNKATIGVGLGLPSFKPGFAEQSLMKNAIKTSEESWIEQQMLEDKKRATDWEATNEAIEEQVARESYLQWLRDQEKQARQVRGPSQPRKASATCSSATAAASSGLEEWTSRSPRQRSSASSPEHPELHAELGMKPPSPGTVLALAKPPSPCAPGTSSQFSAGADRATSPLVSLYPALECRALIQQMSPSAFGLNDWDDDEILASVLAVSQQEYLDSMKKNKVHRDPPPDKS
Summary of the method: as §1

Measured: log2 ratio of Biotin-Ahx-Ub-VS probe labelling

Chain of ATXN3 (P54252 whole entry): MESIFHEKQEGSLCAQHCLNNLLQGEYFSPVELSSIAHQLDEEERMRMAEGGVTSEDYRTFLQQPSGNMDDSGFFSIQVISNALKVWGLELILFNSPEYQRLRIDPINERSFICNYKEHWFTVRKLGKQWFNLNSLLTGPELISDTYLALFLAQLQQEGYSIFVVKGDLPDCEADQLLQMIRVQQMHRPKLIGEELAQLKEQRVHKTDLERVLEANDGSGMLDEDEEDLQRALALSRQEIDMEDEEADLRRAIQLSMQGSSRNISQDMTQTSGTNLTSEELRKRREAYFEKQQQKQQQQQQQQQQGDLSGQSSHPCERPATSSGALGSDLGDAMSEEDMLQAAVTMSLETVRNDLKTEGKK
Chain of EIF3H (O15372 whole entry): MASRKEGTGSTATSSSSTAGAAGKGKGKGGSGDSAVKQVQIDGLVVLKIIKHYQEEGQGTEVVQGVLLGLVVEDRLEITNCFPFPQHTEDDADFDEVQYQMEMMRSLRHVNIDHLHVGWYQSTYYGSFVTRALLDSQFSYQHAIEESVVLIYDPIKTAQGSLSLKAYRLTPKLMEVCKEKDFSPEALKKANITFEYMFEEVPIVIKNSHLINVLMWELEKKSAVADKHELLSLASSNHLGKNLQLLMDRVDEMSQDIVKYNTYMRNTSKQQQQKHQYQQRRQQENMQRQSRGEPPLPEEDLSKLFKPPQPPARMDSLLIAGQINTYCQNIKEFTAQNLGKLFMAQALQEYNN
Chain of EIF3F (O00303 whole entry): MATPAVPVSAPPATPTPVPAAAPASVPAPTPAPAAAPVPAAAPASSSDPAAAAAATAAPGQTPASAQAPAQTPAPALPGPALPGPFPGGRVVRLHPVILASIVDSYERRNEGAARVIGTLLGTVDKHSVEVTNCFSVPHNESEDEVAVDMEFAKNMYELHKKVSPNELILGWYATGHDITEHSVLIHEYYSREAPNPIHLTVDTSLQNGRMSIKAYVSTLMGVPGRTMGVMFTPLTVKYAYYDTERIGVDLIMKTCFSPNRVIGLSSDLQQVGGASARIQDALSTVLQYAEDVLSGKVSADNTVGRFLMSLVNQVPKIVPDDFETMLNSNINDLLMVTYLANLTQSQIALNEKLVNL
Chain of OTUB1 (Q96FW1 whole entry): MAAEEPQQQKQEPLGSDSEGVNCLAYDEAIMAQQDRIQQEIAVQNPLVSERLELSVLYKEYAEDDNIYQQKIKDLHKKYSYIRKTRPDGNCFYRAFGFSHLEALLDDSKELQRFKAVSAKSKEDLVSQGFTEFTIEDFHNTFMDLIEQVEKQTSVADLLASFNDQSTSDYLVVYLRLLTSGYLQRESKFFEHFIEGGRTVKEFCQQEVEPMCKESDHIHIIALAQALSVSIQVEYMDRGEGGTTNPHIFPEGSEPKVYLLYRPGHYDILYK

Cc1cccc(C(CNC(=O)CCl)N2CCOCC2)c1.Cl (centres undefined)
inactive: ALG13 -0.0491 | ATXN3 0.0164 | BAP1 -0.497 | EIF3F 0.0302 | EIF3H 0.267 | FAM105A -0.778 | OTUB1 -0.156 | OTUD4 -0.199 | OTUD5 -0.241

— the supplement of paper PMC11732987, “Enantioselective OTUD7B fragment discovery through chemoproteomics screening and high-throughput optimisation” (Communications Chemistry, 2025)
